Data from PubChem BioAssay (Tox21).
Results filed as inconclusive are left out. Active and inactive are the calls of the source. Unless noted, the call rests on the fitted dose curve.

Columns and labels:
[1] = Nuclear factor erythroid 2-related factor 2/antioxidant responsive element (Nrf2/ARE) small molecule agonists: qHTS cell viability counter screen in human keratinocytes (AID 1919968; active means well fitted curve in the direction sought with a large enough effect in the repeat runs; an effect the other way counts as inactive or inconclusive; further: nearly all actives have a fitted effect of over 55% in size)
Outline: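 After a 5 h attachment period, ARE-reporter keratinocytes were dosed with compounds in DMSO and then cultured 23 h at 37 C. Cell viability came from CellTiter-Fluor signal read after a further 1 h.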

[2] = Nuclear factor erythroid 2-related factor 2/antioxidant responsive element (Nrf2/ARE) small molecule agonists: luciferase reporter gene qHTS assay in human keratinocytes (AID 1919969); further: nearly all actives have a fitted effect of over 35% in size
[3] = target: Gonadotropin-releasing hormone receptor (Homo sapiens) (UniProt P30968); assay: Human gonadotropin-releasing hormone receptor (GnRHR) small molecule agonists, calcium flux assay in GnRHR-HEK293 cells (AID 1920063); further: nearly all actives have a fitted effect of over 35% in size
Gonadotropin-releasing hormone receptor (Homo sapiens), sequence (P30968 whole entry, looked up): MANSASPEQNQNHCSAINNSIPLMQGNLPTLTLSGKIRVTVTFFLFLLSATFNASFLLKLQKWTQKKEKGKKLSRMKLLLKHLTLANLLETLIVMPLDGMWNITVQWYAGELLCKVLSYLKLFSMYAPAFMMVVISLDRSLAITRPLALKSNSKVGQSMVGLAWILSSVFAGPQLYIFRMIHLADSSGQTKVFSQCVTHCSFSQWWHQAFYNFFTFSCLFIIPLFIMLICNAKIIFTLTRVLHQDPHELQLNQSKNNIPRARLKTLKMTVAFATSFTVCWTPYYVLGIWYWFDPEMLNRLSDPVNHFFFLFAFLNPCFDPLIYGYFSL
Outline: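 We seeded human GnRHR-expressing HEK293 cells for 18 hours, loaded them with calcium dye for an hour at 37 C, added test compounds, and recorded fluorescence intensity kinetically for three minutes.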

[4] = target: KiSS-1 receptor (Homo sapiens) (UniProt Q969F8); assay: Human kisspeptin (KISS1R) small molecule agonists, calcium flux assay in KISS1R-HEK293 cells (AID 1920064; active means well fitted curve in the direction sought with a large enough effect in the repeat runs; an effect the other way counts as inactive or inconclusive)
KiSS-1 receptor (Homo sapiens), sequence (Q969F8 whole entry, looked up): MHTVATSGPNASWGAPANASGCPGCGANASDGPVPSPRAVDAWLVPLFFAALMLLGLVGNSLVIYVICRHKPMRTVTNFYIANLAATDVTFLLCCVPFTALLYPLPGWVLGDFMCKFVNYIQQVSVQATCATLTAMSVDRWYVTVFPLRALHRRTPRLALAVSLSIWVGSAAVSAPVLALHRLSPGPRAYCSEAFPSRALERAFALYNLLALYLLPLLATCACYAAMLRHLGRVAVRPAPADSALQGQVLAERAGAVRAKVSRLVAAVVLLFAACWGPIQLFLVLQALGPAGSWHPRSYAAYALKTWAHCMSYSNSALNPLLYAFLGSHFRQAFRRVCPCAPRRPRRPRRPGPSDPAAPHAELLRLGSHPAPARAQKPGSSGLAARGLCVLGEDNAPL
Outline: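 Kinetic calcium assay, 1 s sampling over 3 min at Ex/Em 480/540, in HEK293 cells engineered with human KISS1R; compounds delivered in DMSO after 1 h dye loading.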

[5] = G protein-coupled receptor (GPCR) small molecule agonists, calcium flux assay: HEK293 wild type cell line counter screen (AID 1920065)
Outline: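 Calcium-sensitive dye, loaded 1 h at 37 C into cells cultured 18 h, reports compound-evoked calcium release as fluorescence (Ex/Em 480/540), measured over 3 min. Agonist mode; 15-point titrations, triplicate.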

[6] = p53 small molecule agonists, cell-based qHTS assay with human liver microsomes: qHTS cell viability counter screen (AID 1963579); further: nearly all actives have a fitted effect of over 45% in size
Outline: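 Viability of p53RE-bla cells is measured as CellTiter-Glo luminescence following a 16 h, 37 C incubation with compound, liver microsomes from human donors and NADPH.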

[7] = p53 small molecule agonists, cell-based qHTS assay with rat liver microsomes: qHTS cell viability counter screen (AID 1963580); further: nearly all actives have a fitted effect of over 45% in size
Outline: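 p53RE-bla HCT-116 cells were exposed 16 h at 37 C to compounds with rat liver microsomes (0.5 mg/mL) and NADPH (0.5 mg/mL). Viability was measured in the same wells as ATP content by CellTiter-Glo luminescence.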

[8] = p53 small molecule agonists, cell-based qHTS assay: qHTS cell viability counter screen (AID 1963581); further: nearly all actives have a fitted effect of over 45% in size
Outline: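 Following 5 h attachment, HCT-116 p53RE-bla cells took up compound for 16 h at 37 C; the reporter was read with B/G FRET substrate (2 h RT), and viability then via CellTiter-Glo ATP luminescence.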

[9] = target: 5-hydroxytryptamine receptor 2A (Homo sapiens) (UniProt P28223); assay: 5-hydroxytryptamine receptor 2A (HTR2A) small molecule antagonists, cell-based qHTS assay (AID 1963586); further: nearly all actives have a fitted effect of over 45% in size
5-hydroxytryptamine receptor 2A (Homo sapiens), sequence (P28223 whole entry, looked up): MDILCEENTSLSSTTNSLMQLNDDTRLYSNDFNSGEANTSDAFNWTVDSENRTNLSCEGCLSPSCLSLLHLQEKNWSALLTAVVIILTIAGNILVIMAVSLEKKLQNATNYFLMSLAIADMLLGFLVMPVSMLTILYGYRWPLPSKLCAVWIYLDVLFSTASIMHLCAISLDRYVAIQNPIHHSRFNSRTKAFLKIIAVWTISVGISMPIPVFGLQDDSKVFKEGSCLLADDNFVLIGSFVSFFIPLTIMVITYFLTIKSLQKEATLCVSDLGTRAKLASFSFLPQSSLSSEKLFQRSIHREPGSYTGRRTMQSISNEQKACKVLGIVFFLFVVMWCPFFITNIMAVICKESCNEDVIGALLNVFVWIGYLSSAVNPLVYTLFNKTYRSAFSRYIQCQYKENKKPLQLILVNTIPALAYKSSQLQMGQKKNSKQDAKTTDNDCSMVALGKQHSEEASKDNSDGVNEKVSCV
Outline: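 Antagonist-mode intracellular calcium assay: DOI (4 nM) added after 5 min compound pre-incubation at room temperature to dye-loaded HTR2A-CHO cells. Fluorescence followed for 3 min, sampled every second.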

[10] = target: 5-hydroxytryptamine receptor 2A (Homo sapiens) (UniProt P28223); assay: 5-hydroxytryptamine receptor 2A (HTR2A) small molecule agonists, cell-based qHTS assay (AID 1963587); further: nearly all actives have a fitted effect of over 30% in size
Outline: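 CHO cells stably expressing human HTR2A, plated 18 h, loaded with calcium dye 1 h at 37 C. Agonist mode: compounds added and intracellular calcium fluorescence recorded kinetically for 2 min at 1 sec intervals.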

[11] = target: Muscarinic acetylcholine receptor M1 (Homo sapiens) (UniProt P11229); assay: Cholinergic receptor muscarinic 1 (CHRM1) small molecule antagonists, cell-based qHTS assay (AID 1963588); further: nearly all actives have a fitted effect of over 40% in size
Muscarinic acetylcholine receptor M1 (Homo sapiens), sequence (P11229 whole entry, looked up): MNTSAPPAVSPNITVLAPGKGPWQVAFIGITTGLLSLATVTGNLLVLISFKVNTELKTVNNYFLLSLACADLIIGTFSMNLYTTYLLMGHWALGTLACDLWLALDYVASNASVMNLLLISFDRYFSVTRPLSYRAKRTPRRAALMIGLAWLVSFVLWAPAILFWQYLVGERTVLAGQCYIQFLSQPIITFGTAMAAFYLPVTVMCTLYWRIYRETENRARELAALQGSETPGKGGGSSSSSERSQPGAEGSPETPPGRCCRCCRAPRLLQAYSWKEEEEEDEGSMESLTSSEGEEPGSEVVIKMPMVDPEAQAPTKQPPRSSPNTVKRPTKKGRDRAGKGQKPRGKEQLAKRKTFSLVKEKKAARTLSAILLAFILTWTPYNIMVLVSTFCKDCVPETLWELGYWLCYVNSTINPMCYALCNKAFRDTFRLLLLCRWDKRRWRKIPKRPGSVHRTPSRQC
Outline: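 CHRM1-CHO calcium-flux assay, antagonist mode. Cells were seeded 18 h, dye-loaded 1 h at 37 C and given compound for 5 min at RT, then acetylcholine was added at 50nM. FDSS fluorescence was read 3 min; 15 concentrations, three runs.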

[12] = target: Muscarinic acetylcholine receptor M1 (Homo sapiens) (UniProt P11229); assay: Cholinergic receptor muscarinic 1 (CHRM1) small molecule agonists, cell-based qHTS assay (AID 1963589); further: nearly all actives have a fitted effect of over 35% in size
Outline: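 Measures agonist-induced intracellular calcium rise. Stable human CHRM1 CHO line, 1 h dye load at 37 C, compounds from DMSO, kinetic fluorescence read.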

[13] = cAMP Responsive Elements (CRE) small molecule antagonists, cell-based qHTS assay (AID 1963591; active means well fitted inhibition curve with a large enough effect in the signal ratio in the repeat runs, not every such curve was filed as active; the % refers to the signal ratio)
Outline: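 HEK293T cells carrying a CRE-driven beta-lactamase reporter receive compound and NKH477 (0.25 uM final) for 3 h. Fluorescence from LiveBLAzer B/G FRET substrate is read after 2 h at room temperature.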

[14] = target: Beta-2 adrenergic receptor (Homo sapiens) (UniProt P07550); assay: Adrenergic beta2 receptor (ADRB2) small molecule antagonists, cell-based qHTS assay (AID 1963592); further: series mostly up to about 92 µM; nearly all actives have a fitted effect of over 50% in size
Beta-2 adrenergic receptor (Homo sapiens), sequence (P07550 whole entry, looked up): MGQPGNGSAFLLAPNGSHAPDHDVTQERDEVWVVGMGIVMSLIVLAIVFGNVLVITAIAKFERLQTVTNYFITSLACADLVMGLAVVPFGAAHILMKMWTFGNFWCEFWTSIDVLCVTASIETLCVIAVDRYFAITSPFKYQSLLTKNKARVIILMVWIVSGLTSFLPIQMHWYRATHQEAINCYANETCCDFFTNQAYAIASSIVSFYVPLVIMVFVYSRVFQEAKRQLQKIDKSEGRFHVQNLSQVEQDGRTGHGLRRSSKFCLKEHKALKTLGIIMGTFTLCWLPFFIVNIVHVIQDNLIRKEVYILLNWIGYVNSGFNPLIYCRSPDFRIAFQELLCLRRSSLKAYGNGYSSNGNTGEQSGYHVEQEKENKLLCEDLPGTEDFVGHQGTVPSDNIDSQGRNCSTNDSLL
Outline: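 Cells (CHO, stable ADRB2 overexpression) incubated 18-20hr at 37C; compounds added from DMSO; agonist mix (1nM isoproterenol, 100uM IBMX, 25uM Ro-20-1724) added; 0.5hr RT; d2-cAMP and anti-cAMP-cryptate added; 1hr RT; 665/615 nm read.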

[15] = target: D(2) dopamine receptor (Homo sapiens) (UniProt P14416); assay: Dopamine D2 receptor (DRD2) small molecule agonists, cell-based qHTS assay (AID 1963594); further: nearly all actives have a fitted effect of over 35% in size
D(2) dopamine receptor (Homo sapiens), sequence (P14416 whole entry, looked up): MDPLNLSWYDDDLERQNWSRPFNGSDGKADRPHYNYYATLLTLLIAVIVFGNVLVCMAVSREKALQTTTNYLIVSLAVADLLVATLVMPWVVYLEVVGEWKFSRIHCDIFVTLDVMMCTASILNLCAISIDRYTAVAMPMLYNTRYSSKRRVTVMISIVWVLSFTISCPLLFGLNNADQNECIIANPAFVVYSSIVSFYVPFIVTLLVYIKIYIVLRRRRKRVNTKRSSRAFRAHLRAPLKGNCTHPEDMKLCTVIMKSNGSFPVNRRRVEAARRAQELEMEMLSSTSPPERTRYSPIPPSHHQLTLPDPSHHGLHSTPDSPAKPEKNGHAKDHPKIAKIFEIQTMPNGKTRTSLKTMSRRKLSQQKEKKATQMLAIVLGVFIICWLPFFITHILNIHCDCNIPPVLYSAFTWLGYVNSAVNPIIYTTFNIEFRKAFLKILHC
Outline: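 HEK293 cells stably expressing human DRD2, pre-treated with PDE inhibitor Ro20-1724 (0.1 mM final) and compound 10 min at room temperature, then stimulated with NKH477 (200nM […]) for 30 min. cAMP read by HTRF (665/620 nm).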

[16] = target: D(2) dopamine receptor (Homo sapiens) (UniProt P14416); assay: Dopamine D2 receptor (DRD2) small molecule antagonists, cell-based qHTS assay (AID 1963595; active means well fitted inhibition curve with a large enough effect in the signal ratio in the repeat runs, with a control signal flat; the % refers to the signal ratio)
Outline: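 DRD2-HEK293; 0.1 mM Ro20-1724; cpd 10 min RT; NKH477 200 nM + quinpirole 12 nM, 30 min RT; HTRF cAMP (cAMP-d2/anti-cAMP cryptate), 665/620 nm ratio after 1 h.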

[17] = cAMP Responsive Elements (CRE) small molecule agonists, cell-based qHTS assay (AID 1963590)
Outline: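 A CRE-responsive beta-lactamase reporter in HEK 293T cells was used. Treatment ran 3 h at 37 C; detection used LiveBLAzer B/G FRET substrate for 2 h at room temperature.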

[18] = target: Beta-2 adrenergic receptor (Homo sapiens) (UniProt P07550); assay: Adrenergic beta2 receptor (ADRB2) small molecule agonists, cell-based qHTS assay (AID 1963593);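 further: CHO cells stably overexpressing human ADRB2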
Outline: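 CHO cells stably over-expressing ADRB2 were plated overnight at 37C, then dosed with compounds plus a stimulation mix containing 100uM IBMX and 25uM Ro-20-1724 for 0.5hr at room temperature. cAMP was measured by HTRF competition, 1hr.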
On the % scale 0 is the no-effect control and ±100 the full control effect.

O=C(O)C(c1ccc(Cl)cc1)c1ccc(Cl)cc1
inactive: Potency [1] | Potency [2] | Potency [3] | Potency [4] | Potency [5] | Potency [6] | Potency [7] | Potency [8] | Potency [9] | Potency [10] | Potency [11] | Potency [12] | Potency [13] | Potency [14] | Potency [15] | Potency [16]

C=C(C)c1cccc(C(=C)C)c1
inactive: Potency [1] | Potency [2] | Potency [3] | Potency [4] | Potency [5] | Potency [6] | Potency [7] | Potency [8] | Potency [9] | Potency [10] | Potency [11] | Potency [12] | Potency [17] | Potency [14] | Potency [15]

CC(C)=CC=O
inactive: Potency [1] | Potency [2] | Potency [3] | Potency [4] | Potency [5] | Potency [6] | Potency [7] | Potency [8] | Potency [9] | Potency [10] | Potency [11] | Potency [12] | Potency [17] | Potency [14] | Potency [18] | Potency [15] | Potency [16]

C1CCC2(CCCCO2)OC1
inactive: Potency [1] | Potency [2] | Potency [3] | Potency [4] | Potency [5] | Potency [6] | Potency [7] | Potency [8] | Potency [9] | Potency [10] | Potency [11] | Potency [12] | Potency [13] | Potency [14] | Potency [18] | Potency [15] | Potency [16]

CC(C)(C)CCCCCCOC(=O)c1ccccc1C(=O)OCCCCCCC(C)(C)C
inactive: Potency [1] | Potency [2] | Potency [3] | Potency [4] | Potency [5] | Potency [6] | Potency [7] | Potency [8] | Potency [9] | Potency [10] | Potency [11] | Potency [12] | Potency [13] | Potency [14] | Potency [18] | Potency [15] | Potency [16]

CN(C)[C@@H]1C(=O)C(C(N)=O)=C(O)[C@@]2(O)C(=O)C3=C(O)c4c(O)ccc(Cl)c4[C@@H](O)[C@H]3C[C@@H]12
inactive: Potency [1] | Potency [2] | Potency [3] | Potency [4] | Potency [5] | Potency [6] | Potency [7] | Potency [8] | Potency [9] | Potency [10] | Potency [11] | Potency [12] | Potency [14] | Potency [18] | Potency [15] | Potency [16]

CC[N+](CC)(CC(=O)Nc1c(C)cccc1C)Cc1ccccc1 (tested in a mixture with another compound)
inactive: Potency [1] | Potency [2] | Potency [3] | Potency [4] | Potency [5] | Potency [6] | Potency [7] | Potency [8] | Potency [9] | Potency [10] | Potency [11] | Potency [12] | Potency [17] | Potency [13] | Potency [15] | Potency [16]

CC(C)=CCCC(C)CC(=O)O (centres undefined)
inactive: Potency [1] | Potency [2] | Potency [3] | Potency [4] | Potency [5] | Potency [6] | Potency [7] | Potency [8] | Potency [9] | Potency [10] | Potency [11] | Potency [12] | Potency [17] | Potency [14] | Potency [15] | Potency [16]

CCCCCCCC/C=C\CCCCCCCC(=O)OCC
inactive: Potency [1] | Potency [2] | Potency [3] | Potency [4] | Potency [5] | Potency [6] | Potency [7] | Potency [8] | Potency [9] | Potency [10] | Potency [11] | Potency [12] | Potency [17] | Potency [13] | Potency [16]

CCCC1CCOC(C)S1 (centres undefined)
inactive: Potency [1] | Potency [2] | Potency [3] | Potency [4] | Potency [5] | Potency [6] | Potency [7] | Potency [8] | Potency [9] | Potency [10] | Potency [11] | Potency [12] | Potency [17] | Potency [14] | Potency [18] | Potency [15]

CC(C)(C)C1CCCCC1=O (centres undefined)
inactive: Potency [1] | Potency [2] | Potency [3] | Potency [4] | Potency [5] | Potency [6] | Potency [7] | Potency [8] | Potency [9] | Potency [10] | Potency [11] | Potency [12] | Potency [13] | Potency [14] | Potency [15] | Potency [16]

Cc1[nH]c(C)c(Cl)c(=O)c1Cl
inactive: activity change, negative = cytotoxicity [1] 5.34% [at 19 µM] | activity, positive = activation [2] 3.75% [at 19 µM] | activity change [3] -0.0007% [at 11.8 µM, hits give high values] | activation [4] -1.04% [at 15.8 µM] | activation [5] -1.57% [at 11.8 µM] | activity change, negative = cytotoxicity [6] -0.426% [at 13.5 µM] | activity change, negative = cytotoxicity [7] 4.54% [at 13.5 µM] | activity change, negative = cytotoxicity [8] 15.4% [at 13.5 µM] | activity, negative = inhibition [9] 81.1% [at 12.7 µM] | activation [10] -10% [at 15.9 µM] | activity, negative = inhibition [11] 9.6% [at 12.6 µM] | activation [17] -0.819% [at 19 µM] | activity change, negative = inhibition [13] -0.412% [at 18.9 µM] | activity change, negative = inhibition [14] -0.0462% [at 19 µM] | activation [18] 13.3% [at 19 µM] | activation [15] -3.57% [at 19 µM] | activity change, negative = inhibition [16] 7.52% [at 18.9 µM]

S=C(S)NCCNC(=S)S
inactive: Potency [1] | Potency [2] | Potency [3] | Potency [4] | Potency [5] | Potency [6] | Potency [7] | Potency [8] | Potency [9] | Potency [10] | Potency [12] | Potency [17] | Potency [13] | Potency [14] | Potency [18] | Potency [15] | Potency [16]

C[C@H](NC(CCc1ccccc1)C(=O)O)C(=O)N1CCC[C@H]1C(=O)O (some centres undefined)
inactive: Potency [1] | Potency [2] | Potency [3] | Potency [4] | Potency [5] | Potency [6] | Potency [7] | Potency [8] | Potency [9] | Potency [10] | Potency [11] | Potency [17] | Potency [13] | Potency [14] | Potency [18] | Potency [15] | Potency [16]

CC1(C)CC(O)CC(C)(C)N1[O]
inactive: Potency [1] | Potency [2] | Potency [3] | Potency [4] | Potency [5] | Potency [6] | Potency [7] | Potency [8] | Potency [9] | Potency [10] | Potency [12] | Potency [17] | Potency [13] | Potency [14] | Potency [15] | Potency [16]
